Common to all, as to experiment: NCI-60 one-dose screen, 48 h (100 = growth as untreated, 0 = no growth, -100 = all killed)
The subject of one assay is HCT-15 colon. As to conditions: 10 µM unless noted.
The subject of a further assay is HT29 colon. As to conditions: 10 µM unless noted.
A further assay concerns SNB-75 CNS. As to conditions: 10 µM unless noted.
For the next assay, the system named is SNB-19 CNS. As to conditions: 10 µM unless noted.
Another assay has as its system U251 CNS. Particulars: 10 µM unless noted.
A further assay concerns PC-3 prostate. Particulars: 10 µM unless noted.
For another assay, the system named is SK-MEL-5 melanoma. As to conditions: 10 µM unless noted.
The test system of another assay is UACC-62 melanoma. As to conditions: 10 µM unless noted.
A further assay has as its system LOX IMVI melanoma. Particulars: 10 µM unless noted.
A further assay has as its system SK-MEL-28 melanoma. Particulars: 10 µM unless noted.
The next assay has as its system SK-MEL-2 melanoma. Particulars: 10 µM unless noted.
The subject of a further assay is EKVX NSCLC. As to conditions: 10 µM.
The subject of a further assay is UO-31 renal. Particulars: 10 µM unless noted.
A further assay deals with TK-10 renal. Particulars: 10 µM unless noted.
A further assay concerns ACHN renal. Particulars: 10 µM unless noted.
In the next assay the test system is CAKI-1 renal. As to conditions: 10 µM unless noted.
In a further assay the test system is A498 renal. Particulars: 10 µM unless noted.
The test system of a further assay is CCRF-CEM leukemia. As to conditions: 10 µM.
The test system of the next assay is MOLT-4 leukemia. Particulars: 10 µM unless noted.
The next assay relates to SN12C renal. Particulars: 10 µM unless noted.

Growth data for 9 compounds are collected here from PubChem BioAssay (NCI).

The panel holds about 83,000 compounds, 20% with a hit somewhere; the sample as a whole holds those more often.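 Each cell line was grown in a 96-well plate and treated with one concentration of compound for 48 hours. Values below 10 were considered active.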 Values without a mark were called inactive. Active and inactive are the calls of the source.

Take `O=C(O)c1occ(Cl)c1Cl`: the growth in the assay on HCT-15 colon was 105%; in the assay with HT29 colon, 122%; in the assay with SNB-75 CNS it was 99.2%; in the assay with SNB-19 CNS, 109%; in the assay with U251 CNS, 104%; with PC-3 prostate, 109%. The growth in the assay on SK-MEL-5 melanoma is 113%; in the assay on UACC-62 melanoma it was 112%; in the assay on LOX IMVI melanoma, 99.7%; with SK-MEL-28 melanoma, 116%; in the assay on SK-MEL-2 melanoma it was 120%; with EKVX NSCLC, 100%. The growth was 97% with UO-31 renal; 111% in the assay with TK-10 renal; 109% in the assay on ACHN renal; 104% with CAKI-1 renal; 90.4% in the assay with A498 renal; 105% with CCRF-CEM leukemia. Further, the growth in the assay with MOLT-4 leukemia is 111%.
With `Cc1ccc(CC(=O)O)c(C)c1`, the growth is 103% in the assay with HCT-15 colon; 97.2% with HT29 colon; 92.1% in the assay with SNB-75 CNS; 102% with SNB-19 CNS; 99.3% in the assay with U251 CNS; 98.3% in the assay with PC-3 prostate. The growth was 106% in the assay with SK-MEL-5 melanoma; 98.8% with UACC-62 melanoma; 98% in the assay on LOX IMVI melanoma; 113% in the assay on SK-MEL-28 melanoma; 95.5% in the assay with SK-MEL-2 melanoma; 109% with EKVX NSCLC. For the same compound, the growth with SN12C renal is 99.4%; in the assay on TK-10 renal it was 88.3%; in the assay with ACHN renal, 110%; in the assay with CCRF-CEM leukemia, 101%; with MOLT-4 leukemia, 105%.
For `COc1ccc(Cn2cc3c(c2)-c2oncc2CC3)cc1OC`, the growth is 16.3% with HCT-15 colon; 7.91% (active) in the assay with HT29 colon; 0.447% (active) in the assay with SNB-75 CNS; 42% in the assay with SNB-19 CNS; 18.9% in the assay with U251 CNS; 25.5% in the assay with PC-3 prostate. The growth in the assay on SK-MEL-5 melanoma was 9.72% (active); in the assay on UACC-62 melanoma, 40.6%; in the assay on LOX IMVI melanoma, 37.3%; in the assay on SK-MEL-28 melanoma it was 50.3%; in the assay with SK-MEL-2 melanoma, 43%; in the assay with EKVX NSCLC, 43.7%. Besides, the growth in the assay with UO-31 renal is 44.1%; with TK-10 renal, 65.2%; in the assay with ACHN renal it was 44.3%; with CAKI-1 renal, 21.9%; in the assay with A498 renal, 21.4%; in the assay with MOLT-4 leukemia it was 31%.
Take `Cc1nc2ccccc2c(=O)n1-c1cccc(OCc2cn(-c3cccc(O)c3)nn2)c1`: the growth in the assay on HCT-15 colon was 107%; in the assay on HT29 colon, 96.8%; in the assay on SNB-75 CNS it was 88.4%; in the assay with SNB-19 CNS, 91.2%; in the assay with U251 CNS, 98.2%; in the assay on PC-3 prostate, 87.6%. Further, the growth in the assay on SK-MEL-5 melanoma was 87%; in the assay with UACC-62 melanoma, 81.1%; in the assay on LOX IMVI melanoma, 94.6%; in the assay with SK-MEL-28 melanoma it was 103%; with SK-MEL-2 melanoma, 90.6%; in the assay on EKVX NSCLC, 103%. In addition, the growth is 97.4% with SN12C renal; 100% in the assay on TK-10 renal; 93.8% in the assay on ACHN renal; 88.3% with CCRF-CEM leukemia; 80.8% in the assay with MOLT-4 leukemia.
As to `CCOC1=C(Cl)C(=O)C(OCC)=C(Cl)C1=O`, the growth was 107% in the assay on HCT-15 colon; 101% in the assay on HT29 colon; 93.3% in the assay with SNB-75 CNS; 96.3% in the assay on SNB-19 CNS; 104% in the assay with U251 CNS; 104% with PC-3 prostate. Besides, the growth in the assay with SK-MEL-5 melanoma was 105%; with UACC-62 melanoma it was 98.1%; in the assay on LOX IMVI melanoma, 104%; in the assay with SK-MEL-28 melanoma it was 109%; with SK-MEL-2 melanoma it was 100%; in the assay with SN12C renal it was 98.8%. The growth in the assay with UO-31 renal was 83.8%; with TK-10 renal, 104%; in the assay on ACHN renal it was 106%; with CAKI-1 renal, 109%; with A498 renal, 128%; in the assay on CCRF-CEM leukemia it was 9.18% (active). Moreover, the growth in the assay with MOLT-4 leukemia is 88.1%.
Turning to `COc1cc([C@@H]2c3cc4c(cc3[C@H](O)[C@H]3COC[C@@H]23)OCO4)cc(OC)c1OC`, the growth in the assay with HCT-15 colon was 59.1%; in the assay on HT29 colon, 79.1%; in the assay on SNB-75 CNS it was 58%; in the assay on SNB-19 CNS, 76.9%; in the assay on U251 CNS, 77.4%; in the assay with PC-3 prostate, 63.8%. The growth with SK-MEL-5 melanoma is 51%; in the assay on UACC-62 melanoma, 42.7%; in the assay with LOX IMVI melanoma it was 75.7%; in the assay with SK-MEL-28 melanoma, 69.4%; in the assay on SK-MEL-2 melanoma, 89.3%; in the assay on EKVX NSCLC it was 109%. Moreover, the growth in the assay with UO-31 renal was 53.9%; in the assay on TK-10 renal, 94.4%; in the assay with ACHN renal, 78.2%; in the assay with CAKI-1 renal it was 62.3%; with MOLT-4 leukemia it was 76.6%.
For the compound `CCCCCCC(C)N(CC(C)(C)O)C(=O)c1ccc([N+](=O)[O-])cc1` (stereo not drawn), the growth with HCT-15 colon was 104%; in the assay with HT29 colon it was 91.6%; with SNB-75 CNS, 97.3%; in the assay with SNB-19 CNS, 95.4%; with U251 CNS, 97.4%; with PC-3 prostate, 87.2%. For the same compound, the growth in the assay with SK-MEL-5 melanoma was 95%; with UACC-62 melanoma, 91.4%; with LOX IMVI melanoma, 104%; in the assay on SK-MEL-28 melanoma it was 111%; in the assay with SK-MEL-2 melanoma, 89.7%; in the assay on SN12C renal, 104%. The growth with UO-31 renal was 58.6%; with TK-10 renal, 92.6%; in the assay on ACHN renal, 107%; with CAKI-1 renal, 108%; with A498 renal, 101%; in the assay with CCRF-CEM leukemia, 74.8%. The growth in the assay on MOLT-4 leukemia was 90.4%.
As for `Clc1ccc(N/N=C(\c2ccccc2)c2ccccn2)nc1`, the growth in the assay with HCT-15 colon was 17.9%; in the assay with HT29 colon, 19.3%; in the assay on SNB-75 CNS, 25.2%; in the assay on SNB-19 CNS it was 24.4%; in the assay with U251 CNS, 9.27% (active); in the assay on PC-3 prostate it was 28.6%. For the same compound, the growth in the assay on SK-MEL-5 melanoma is -36% (active); in the assay with UACC-62 melanoma, -18.3% (active); with LOX IMVI melanoma it was -1.02% (active); in the assay with SK-MEL-28 melanoma, 25.4%; in the assay on SK-MEL-2 melanoma, 36.4%; in the assay on EKVX NSCLC, 15.2%. The growth was 2.2% (active) with UO-31 renal; 52.1% in the assay on TK-10 renal; 8.31% (active) in the assay on ACHN renal; 6.96% (active) in the assay on CAKI-1 renal; -14.2% (active) with A498 renal; 1.1% (active) with CCRF-CEM leukemia. In addition, the growth in the assay on MOLT-4 leukemia is 2.34% (active).
Take `NNC(=S)N1N=C(c2cc3ccccc3o2)CC1c1c[nH]c2ccccc12` (stereo not drawn): the growth in the assay on HCT-15 colon was 30.4%; in the assay with HT29 colon, 34.1%; in the assay with SNB-75 CNS it was 88.4%; with SNB-19 CNS, 35.5%; with U251 CNS it was 36%; in the assay on PC-3 prostate it was 29.2%. The growth in the assay with SK-MEL-5 melanoma was 42.1%; with UACC-62 melanoma, 15.4%; in the assay on LOX IMVI melanoma it was 26%; in the assay on SK-MEL-28 melanoma, 40.2%; with SK-MEL-2 melanoma, 60.1%; in the assay on EKVX NSCLC, 35.2%. For the same compound, the growth is 24% with UO-31 renal; 80.1% with TK-10 renal; 24% with ACHN renal; 90.2% in the assay with A498 renal; 7.46% (active) with CCRF-CEM leukemia; 10.2% in the assay on MOLT-4 leukemia.
